Reference: PubChem BioAssay AID686978 (National Center for Advancing Translational Sciences (NCATS), 2013)
The campaign covered roughly 420,000 compounds. About 64,000 (15%) were called active. Not shown: some 27% with an inconclusive outcome. Calls come from the whole dose curve; as a rule, active = well fitted inhibition curve with a large enough effect; inconclusive = small, poorly fitted or top-dose-only effect; inactive = flat fitted curve, though single readings scatter. A selection follows. Where a call stands in place of a potency, no number is given.

assay: qHTS for Inhibitors of human tyrosyl-DNA phosphodiesterase 1 (TDP1): qHTS in cells in absence of CPT; settings: DT40 Tdp1-/- hTDP1 cells, no CPT, ATP luminescence, 48 h; activity change, negative = growth inhibition: at 46.2 µM (top of the series); note: nearly all actives have a fitted effect of over 55% in size
Procedure, shortened: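 Luminescent ATP content (CellTiter-Glo) served as the growth readout. Knockout chicken DT40 cells expressing human TDP1 were exposed to compounds without camptothecin for a minimum 48 hr at 37 °C.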
Potency is the fitted concentration of half-maximal effect.

Question: With `C/C(Cc1ccccc1)=N\NC(=O)CNC(=O)c1ccc2c(c1)OCCO2` as the molecule, how does the Potency read?
Answer: The Potency was “inactive”.

Question: For `Cc1nc2sccn2c(=O)c1S(=O)(=O)NCCc1ccccc1`, which Potency is on record?
Answer: Its Potency is “inactive”.

Question: With `Cc1ccc(NC(=O)C(C)OC(=O)C2CC3CCCC(C2)C3=O)cc1S(=O)(=O)N1CCOCC1` (stereo not given) as the molecule, how does the Potency read?
Answer: Its Potency is “inactive”.

Question: For `CCCCCNC(=O)Cc1ccc(OC)cc1`, which Potency is on record?
Answer: Its Potency is “inactive”.

Question: With `O=C(CCc1nnc2ccc(NCCCN3CCCC3=O)nn12)NCc1ccccc1Cl` as the molecule, how does the Potency read?
Answer: Its Potency is “inactive”.

Question: Which Potency does the source give for `O=C(CNc1ccc(F)cc1F)NC(=O)NCc1ccco1` here?
Answer: Its Potency is “inactive”.

Question: Which Potency does the source give for `COC(=O)C1=C(C)Nc2ncnn2C1c1cccnc1` (stereo not given) here?
Answer: Its Potency is “inactive”.

Question: Which Potency does the source give for `O=C(CN1C2=NCCN2c2ccccc21)c1cccs1` here?
Answer: Its Potency is “inactive”.

Question: For `COc1ccc(Nc2nc(=O)[nH]nc2C)cc1`, which Potency is on record?
Answer: Its Potency is “inactive”.

Question: Which Potency does the source give for `COc1cc(OC)c(OC)cc1/C=N/Nc1ncnc2c1[nH]c1ccc(C)cc12` here?
Answer: Its Potency is “inactive”.

Question: For `COC(=O)c1ccccc1NC(=O)Cn1c(=O)n(-c2cccc(C(F)(F)F)c2)c(=O)c2c(C)c(C)sc21`, which Potency is on record?
Answer: Its Potency is “inactive”.

Question: With `C=C(C)C1CC=C(C)/C(=N/NC(=O)CCCNc2cccc(C)c2)C1` (stereo not given) as the molecule, how does the Potency read?
Answer: The Potency was “inactive”.

Question: For `COCCn1nnnc1CN1CCC(NC(=O)Nc2cccc(OC)c2)CC1`, which Potency is on record?
Answer: Its Potency is “inactive”.

Question: For `CCc1ccc(C(=O)N2CCN(S(=O)(=O)c3sc(C(=O)O)c(C)c3C(=O)O)CC2)cc1`, which Potency is on record?
Answer: Its Potency is “inactive”.

Question: Which Potency does the source give for `CNC[C@H]1Oc2c(NC(=O)C3CCCCC3)cccc2C(=O)N([C@H](C)CO)C[C@@H]1C` here?
Answer: Its Potency is “inactive”.

Question: Which Potency does the source give for `Cc1cccc(-c2nnc(SCC(=O)O)n2Cc2ccccc2)c1` here?
Answer: The Potency was “inactive”.

Question: Which Potency does the source give for `c1ccc(Cc2cc[n+](Cc3ccccc3)cc2)cc1` here?
Answer: Its Potency is 20.6 µM (active).

Question: Which Potency does the source give for `CCOC(=O)Cc1ncccc1C(=O)Nc1ccc(OC(F)(F)F)cc1` here?
Answer: Its Potency is 14.6 µM (active).

Question: Which Potency does the source give for `CCN(CC)C(=O)C1=C(C)N(Cc2ccc(OC)cc2)C(=O)C(CC(=O)NCc2ccco2)C1` (stereo not given) here?
Answer: The Potency was “inactive”.

Question: Which Potency does the source give for `Cc1ccc(CNC(=O)c2c(-c3ccccc3)noc2C)cc1` here?
Answer: Its Potency is “inactive”.

Question: With `Cc1csc(NC(=O)Nc2ccccc2[N+](=O)[O-])n1` as the molecule, how does the Potency read?
Answer: Its Potency is “inactive”.

Question: Which Potency does the source give for `Cc1cc(NC(=O)OC(C)C)ccc1-c1ccc(NC(=O)OC(C)C)cc1C` here?
Answer: Its Potency is “inactive”.

Question: With `Cc1csc[n+]1CCC1CCCCC1` as the molecule, how does the Potency read?
Answer: The Potency was 10 µM (active).

Question: For `CCCSc1nc2sc3c(c2c(=O)n1-c1ccc(OC)cc1)CCN(C)C3`, which Potency is on record?
Answer: Its Potency is 14.6 µM (active).

Question: With `CCCOC(=O)Nc1sc2c(c1C(=O)OCC)CCC2` as the molecule, how does the Potency read?
Answer: The Potency was “inactive”.

Question: With `CCOC(=O)N1CCN(C(=O)CN(c2ccc(C)c(C)c2)S(=O)(=O)c2ccccc2)CC1` as the molecule, how does the Potency read?
Answer: Its Potency is “inactive”.

Question: For `O=C(NCc1ccco1)c1nc2ncccn2n1`, which Potency is on record?
Answer: The Potency was “inactive”.

Question: Which Potency does the source give for `C=C1c2cccc(OC)c2O[C@H](C(=O)OCC)[C@@H]1CCCCCC` here?
Answer: Its Potency is “inactive”.

Question: Which Potency does the source give for `O=C(NCc1ccc(F)cc1)C1CCN(C(=O)Nc2ccc(F)cc2)CC1` here?
Answer: The Potency was “inactive”.

Question: Which Potency does the source give for `COc1cc(OC)c(C2C=C(C(=O)O)Nc3ncnn32)cc1OC` (stereo not given) here?
Answer: The Potency was “inactive”.

Question: Which Potency does the source give for `CCOC(=O)N1CCN(C(=O)c2ccc(CN(c3ccc(C)c(C)c3)S(C)(=O)=O)cc2)CC1` here?
Answer: Its Potency is 23.1 µM (active).

Question: With `COc1ccc(C2(O)C(=O)Nc3ccccc32)cc1` (stereo not given) as the molecule, how does the Potency read?
Answer: Its Potency is “inactive”.

Question: Which Potency does the source give for `Fc1ccc2nc(-c3ccccc3)nc(SCc3nnc(-c4ccccc4)o3)c2c1` here?
Answer: The Potency was 23.1 µM (active).

Question: Which Potency does the source give for `Cc1ccc(C)c(N2CCN(S(=O)(=O)c3ccc4c(c3)oc(=O)n4C)CC2)c1` here?
Answer: The Potency was “inactive”.

Question: For `S=C(NCC1CCCO1)N1CCN(c2ccc(Cl)c(Cl)c2)CC1` (stereo not given), which Potency is on record?
Answer: Its Potency is 20.6 µM (active).

Question: Which Potency does the source give for `Cc1ccc(CNCc2ccc3c(c2)OCO3)c(C)c1` here?
Answer: Its Potency is “inactive”.

Question: With `COc1ccc(C(=O)NC(=O)CSc2nnc(-c3ccco3)n2-c2ccccc2)cc1` as the molecule, how does the Potency read?
Answer: The Potency was “inactive”.

Question: With `CCOC(=O)[C@]12CCCC=C1N(CCC1=CCCCC1)C(=O)[C@H](CC(=O)N1CCSCC1)C2` as the molecule, how does the Potency read?
Answer: The Potency was 16.4 µM (active).

Question: Which Potency does the source give for `O=C(CN1CCCC1)N1CCN(c2ccccc2)CC1` here?
Answer: Its Potency is “inactive”.

Question: For `NS(=O)(=O)c1ccc(CCNS(=O)(=O)c2cccc3cccnc23)cc1`, which Potency is on record?
Answer: The Potency was “inactive”.

Question: With `Cc1cc(C)n2c(NCc3ccccc3)c(CC(C)C)nc2n1` as the molecule, how does the Potency read?
Answer: The Potency was 23.1 µM (active).

Question: Which Potency does the source give for `O=C(O)C1CCCN1S(=O)(=O)c1ccc(Br)cc1` (stereo not given) here?
Answer: Its Potency is “inactive”.

Question: Which Potency does the source give for `COc1cc(-n2c(C)nc3cc(C(=O)NCc4ccco4)ccc32)cc(OC)c1OC` here?
Answer: Its Potency is “inactive”.

Question: Which Potency does the source give for `O=P(c1cccs1)(c1cccs1)c1cccs1` here?
Answer: Its Potency is “inactive”.

Question: Which Potency does the source give for `COCCNC(=O)c1cc(-c2cccc(Cl)c2)on1` here?
Answer: The Potency was “inactive”.

Question: Which Potency does the source give for `Cc1cccc(S(=O)(=O)N(C)C[C@H]2OCc3cnnn3CCCC(=O)N([C@@H](C)CO)C[C@H]2C)c1` here?
Answer: Its Potency is “inactive”.

Question: Which Potency does the source give for `O=C(Nc1ccc(NC(=O)c2ccc3c(c2)OCO3)cc1)c1cccc(Cl)c1` here?
Answer: The Potency was “inactive”.

Question: Which Potency does the source give for `CC(=O)c1ccc(OC(=O)N2CCOCC2)cc1` here?
Answer: Its Potency is “inactive”.

Question: For `CN=C1SC(CC(=O)Nc2ccc(C(=O)O)cc2)C(=O)N1C` (stereo not given), which Potency is on record?
Answer: The Potency was “inactive”.

Question: With `O=C(Nc1ccc(C(=O)O)c(O)c1)c1ccccc1` as the molecule, how does the Potency read?
Answer: Its Potency is “inactive”.

Question: With `CC(C)C[C@H]1CN([C@@H](CC(C)C)CN2CCC[C@@H]2CN2C(=O)C(=O)NC[C@@H]2Cc2ccccc2)C(=O)C(=O)N1CCc1ccccc1` as the molecule, how does the Potency read?
Answer: The Potency was 16.4 µM (active).

Question: Which Potency does the source give for `O=C(OCc1ccc([N+](=O)[O-])cc1)C1CC(=O)N(Cc2ccccc2Cl)C1` (stereo not given) here?
Answer: Its Potency is “inactive”.

Question: For `COc1ccc(-c2ccc(Nc3ccc(S(=O)(=O)N4CCCC4)cc3)nn2)cc1OC`, which Potency is on record?
Answer: Its Potency is 18.4 µM (active).

Question: With `O=C(O)CCCC(=O)Nc1ccc(Oc2cccc(C(F)(F)F)c2)nc1` as the molecule, how does the Potency read?
Answer: Its Potency is “inactive”.

Question: For `O=C(NCCCN1CCOCC1)c1ccc(N2CCCC2)c([N+](=O)[O-])c1`, which Potency is on record?
Answer: The Potency was “inactive”.

Question: Which Potency does the source give for `CC(=O)OCc1cc2cc(C)ccc2[nH]c1=O` here?
Answer: The Potency was “inactive”.

Question: For `COc1ccc2c(c1)c(=Cc1ccc(N(C)C)cc1)c1cc(-c3ccccc3)[n+](C)n12`, which Potency is on record?
Answer: Its Potency is 0.92 µM (active).

Question: With `O=c1c2ccccc2c(-c2ccccc2)nn1Cc1ccccc1` as the molecule, how does the Potency read?
Answer: The Potency was “inactive”.

Question: For `Cn1c(-c2ccccc2)c[n+]2c1CCCCC2`, which Potency is on record?
Answer: The Potency was “inactive”.

Question: For `CC(C)NC(=O)N1CC[C@@]2(CCCN(C(=O)c3cccc(F)c3)C2)C1`, which Potency is on record?
Answer: Its Potency is “inactive”.

Question: For `O=C(c1cccs1)c1cn(CCOc2ccc(Cl)cc2)c2ccccc12`, which Potency is on record?
Answer: The Potency was 7.31 µM (active).

Question: For `CCNC(=S)NCC`, which Potency is on record?
Answer: Its Potency is “inactive”.

Question: Which Potency does the source give for `O=C(Nc1ccc(Cl)cc1)c1cc2nc(C3CC3)cc(C(F)(F)F)n2n1` here?
Answer: The Potency was “inactive”.

Question: With `c1ccc(-c2cc(-c3ccccc3)[nH]n2)cc1` as the molecule, how does the Potency read?
Answer: The Potency was “inactive”.

Question: For `CCCCCN(C(=O)CCC(=O)OCC(=O)NC1CCC(C)CC1)c1c(N)n(CCCC)c(=O)[nH]c1=O` (stereo not given), which Potency is on record?
Answer: The Potency was “inactive”.
